This is an account of results in PubChem BioAssay AID504339 (National Center for Advancing Translational Sciences (NCATS), 2011).

In all, about 390,000 compounds went through this assay and about 17,000 (4.4%) were called active. Entries that show only a call come without a potency. Another 8% or so got no clear call; they are omitted. The call rests on the fitted dose curve; in most records, active means well fitted inhibition curve with a large enough effect; inconclusive means small, poorly fitted or top-dose-only effect; inactive means no such curve, though single readings can be large or run the other way. Many of the other results were omitted from the sample, so actives are more common in it than they were.
Potency means the concentration at half of the fitted maximal effect.

The assay deals with Lysine-specific demethylase 4A (Homo sapiens) (UniProt O75164). The assay can be described thus: qHTS Assay for Inhibitors of JMJD2A-Tudor Domain. Further: nearly all actives have a fitted effect of over 50% in size. Conditions: AlphaScreen JMJD2A-Tudor / H3K4me3 peptide binding; series mostly up to 114 µM. (In general: qHTS replaces the single test concentration by a dilution series.)
Sequence of Lysine-specific demethylase 4A (Homo sapiens) (O75164 whole entry, looked up, the tested form may be a part): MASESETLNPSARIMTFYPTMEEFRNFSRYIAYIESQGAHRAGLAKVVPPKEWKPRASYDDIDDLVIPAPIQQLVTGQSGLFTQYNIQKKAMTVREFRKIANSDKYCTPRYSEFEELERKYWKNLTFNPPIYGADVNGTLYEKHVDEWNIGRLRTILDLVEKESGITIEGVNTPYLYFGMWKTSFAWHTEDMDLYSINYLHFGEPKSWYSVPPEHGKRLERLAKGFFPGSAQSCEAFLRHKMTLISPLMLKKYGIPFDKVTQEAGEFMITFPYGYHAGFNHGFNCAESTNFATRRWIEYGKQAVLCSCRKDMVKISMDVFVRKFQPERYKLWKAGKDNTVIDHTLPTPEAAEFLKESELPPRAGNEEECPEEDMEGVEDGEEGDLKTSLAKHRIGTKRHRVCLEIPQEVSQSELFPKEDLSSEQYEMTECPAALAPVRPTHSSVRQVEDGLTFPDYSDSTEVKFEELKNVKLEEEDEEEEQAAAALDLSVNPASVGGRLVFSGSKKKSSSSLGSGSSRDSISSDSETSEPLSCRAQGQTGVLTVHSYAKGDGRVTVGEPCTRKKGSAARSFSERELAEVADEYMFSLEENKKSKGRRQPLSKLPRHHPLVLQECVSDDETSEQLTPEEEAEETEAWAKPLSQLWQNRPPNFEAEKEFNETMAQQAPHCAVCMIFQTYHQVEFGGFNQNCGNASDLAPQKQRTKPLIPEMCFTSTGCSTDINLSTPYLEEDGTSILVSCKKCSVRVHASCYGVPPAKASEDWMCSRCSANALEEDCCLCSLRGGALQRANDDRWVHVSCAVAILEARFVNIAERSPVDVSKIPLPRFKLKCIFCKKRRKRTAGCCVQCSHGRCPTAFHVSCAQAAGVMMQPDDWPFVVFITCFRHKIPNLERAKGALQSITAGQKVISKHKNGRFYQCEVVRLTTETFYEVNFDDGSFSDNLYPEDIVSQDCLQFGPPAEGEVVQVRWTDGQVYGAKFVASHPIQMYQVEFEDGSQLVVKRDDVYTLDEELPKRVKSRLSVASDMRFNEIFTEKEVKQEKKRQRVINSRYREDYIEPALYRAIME
With `COc1ccc(-c2noc(CCC(=O)N(C)c3ccccc3C)n2)cc1`, the Potency entry was “inactive”.
For `Cc1cccc(C(=O)N2c3nc(-c4ccco4)nn3C3(CCCCC3)[C@@H]3CCCC[C@@H]32)c1`, the Potency entry was “inactive”.
Regarding `COc1ccc(CNC(=O)Cn2nnc(-c3ccccc3F)n2)cc1`, the Potency entry is “inactive”.
On to `Cc1[nH]n(-c2ccccc2)c(=O)c1CCOC(=O)c1ccc(C(F)(F)F)cc1`, for which the Potency entry is “inactive”.
Still for that read-out and setting: the same measure for `O=C(CSc1nccn1Cc1ccc(F)cc1)NCc1ccccc1`: “inactive”; for `C#CCOCCOCCOCCNc1nc(N2CCN(C(=O)[C@H](CCC(=O)O)n3cc(C(N)CO)nn3)CC2)nc(N2CCN(C(=O)[C@H](Cc3ccc(O)cc3)n3cc(C(N)[C@H](C)CC)nn3)CC2)n1` (stereo not given in full): 28.2 µM (active); for `Cc1ccc2nc(COc3cccc(NC(=O)c4ccccc4Cl)c3)cc(=O)n2c1`: “inactive”.
Same read-out and setting: with `COC(=O)c1cccc(Cn2nnc3sc4c(c3c2=O)CCC(C(C)(C)C)C4)c1` (stereo not given) the entry was “inactive”; with `O=C(C1CC(=O)N(C2CCCCC2)C1)N1CCN(c2ccccc2)CC1` (stereo not given), “inactive”.
For the molecule `CCCCN1C(=O)/C(=C2/C=CC=CN2C)SC1=S`, the Potency is 44.7 µM (active).
`Cc1[nH]c(N)nc(=S)c1CCCNc1ccccc1`: the Potency was 50.1 µM (active).
`COC(=O)c1ccc(NC(=S)NN2CCOCC2)cc1`: the Potency result was “inactive”.
Same read-out and setting: with `Cc1cc(C)nc(N/N=C/c2c(CO)cnc(C)c2O)n1` the figure was 89.1 µM (active); with `Nc1ccc(Nc2ccccc2)cc1`, 39.8 µM (active).
In the case of `CCCCN1CC(c2nc3ccccc3n2CCCCOc2ccc(C)cc2C)CC1=O` (stereo not given), the Potency result was “inactive”.
The same measure, in the same setting: the same measure for `O=C(CN1C(=O)/C(=C/c2ccccc2F)Sc2ccccc21)NCc1cccnc1`: 89.1 µM (active).
Same read-out and setting: with `COc1ccc(NC(=O)COCc2cc(-c3ccco3)on2)cc1` the entry was “inactive”; with `CCNS(=O)(=O)c1ccc(NC(=O)CSc2nc(-c3ccco3)cc(C(F)(F)F)n2)cc1`, “inactive”.
`Cc1cccc(NC(=O)CSc2ncc(-c3ccccc3)[nH]2)c1C`: the Potency result is “inactive”.
Same read-out and setting: the same measure for `COc1ccc(-c2nn(-c3ccccc3)cc2/C=C2/SC(=S)N(CCCC(=O)O)C2=O)c(C)c1`: 44.7 µM (active).
Consider `COc1cccc(CNC(=O)c2ccc3c(c2)N(Cc2ccc(C(F)(F)F)cc2)C(=O)c2ccccc2S3)c1OC`, for which the Potency result was “inactive”.
Take `COc1ccc(NC(=O)NC(C)c2c(-n3cccc3)sc(C)c2C)cc1OC` (stereo not given): the Potency is 50.1 µM (active).
As for `COc1ccc(NC(=O)c2ccc3nc(C(C)C)oc3c2)cc1OC`, the Potency entry is “inactive”.
On to `C=CC1=C(C(=O)O)N2C(=O)[C@@H](NC(=O)/C(=N/OCC(=O)O)c3csc(N)n3)[C@H]2SC1`, for which the Potency was 25.1 µM (active).
On to `O=C(CN1C(=O)c2cccc3cccc(c23)C1=O)N1CCCCC1`, for which the Potency result was “inactive”.
Turning to `O=C(NNC(=O)c1cccnc1)Nc1ccccc1`, the Potency entry is “inactive”.
With `CCc1ccccc1N(C)C(=O)C1CCCN(c2ncnc3onc(-c4ccc(F)cc4)c23)C1` (stereo not given), the Potency result is “inactive”.
Still for that read-out and setting: the same measure for `Cc1ccc(-c2ccnc3[nH]n(-c4ccccc4)c(=O)c23)cc1`: “inactive”; for `Cc1ccc(CCNC(=O)Cn2c(-c3cccs3)cc3cc(F)ccc32)cc1`: “inactive”.
For `CCCCn1cc(S(=O)(=O)c2ccc(OCC)cc2)c(=O)c2cc(OC)c(OC)cc21`, the Potency entry is “inactive”.
For `COc1ccc(CCNC(=O)COC(=O)c2ccc[nH]c2=O)cc1`, the Potency is 31.6 µM (active).
Regarding `CCOC(=O)c1ccc(NC(=O)CC2C(=O)N(c3cccc(OC)c3)C(=O)N2C2CCCCC2)cc1` (stereo not given), the Potency entry is “inactive”.
`Cc1cc(/C=C2/SC(=O)N(CC(=O)N3CCCC3)C2=O)c(C)n1C`: the Potency result was “inactive”.
Same read-out and setting: with `COC(=O)CN1C(=O)CSc2ccc(S(=O)(=O)Nc3cc(C)ccc3C)cc21` the entry was “inactive”; with `COc1ccc(OC)c(NC(=O)CCN2CCC(C)CC2)c1`, “inactive”.
As to `CC(C)c1ccc(NC(=S)NC2CC3C=CC2C3)cc1` (stereo not given), the Potency entry was “inactive”.
On to `Cc1cccc(N2CCN(C(=O)c3ccc4c(c3)CCN4S(=O)(=O)c3ccccc3)CC2)c1C`, for which the Potency result was “inactive”.
With `CCC(=O)N1c2ccccc2CC1C(=O)N1CCN(c2cccc(OC)c2)CC1` (stereo not given), the Potency result is “inactive”.
For `COc1ccccc1C(=O)N/C(=C/c1ccco1)C(=O)Nc1ccc(C(=O)O)cc1`, the Potency was 25.1 µM (active).
Take `CCc1ccc(NC(=O)c2cc(S(=O)(=O)NC3CCCCCC3)ccc2F)cc1`: the Potency entry is “inactive”.
Consider `CCCCCCn1nnc2sc(-c3ccccc3)cc2c1=O`, for which the Potency entry is “inactive”.
With `Cc1nc(Cl)c(C#N)c2c1CCCC2`, the Potency entry is “inactive”.
Turning to `CCn1cc(NC(=O)Nc2ccc(OC)c(OC)c2)c(C(N)=O)n1`, the Potency result is “inactive”.
As to `COc1ccccc1C(=O)Nc1ccc(OCc2nnc3c4ccccc4c(C)nn23)cc1`, the Potency result was “inactive”.
In the case of `COc1ccc(C2Nc3ccccc3C(=O)N2Cc2ccco2)cc1COc1cccc(NC(C)=O)c1` (stereo not given), the Potency was 50.1 µM (active).
Still for that read-out and setting: with `COc1ccc(N2CCN(C(=O)c3cccs3)CC2)cc1` the entry was “inactive”; with `COc1ccccc1CNC(=O)c1ccccc1NC(=O)c1nsc2ccccc12`, “inactive”; with `Fc1ccc(CSc2nc(NCc3ccccc3)c3ccccc3n2)cc1`, “inactive”.
In the case of `COC(=O)c1ccc(C(NC(=O)OCc2ccccc2)/C(C)=C/[C@@H](C)C(=O)NCc2ccc(OC)c(OC)c2)cc1` (stereo not given in full), the Potency result is “inactive”.
As to `Nc1ccccc1SC(C[N+](=O)[O-])c1ccccc1` (stereo not given), the Potency was 6.31 µM (active).
Regarding `Cn1c(Nc2ccccc2)cc(=O)n(C)c1=O`, the Potency entry was “inactive”.
For `COc1cc(OC)c(NC(=O)c2cnc(N3CCCC3)nc2C)cc1Cl`, the Potency result was “inactive”.
Regarding `CCCCNC(=O)C1CCC(=O)N1CCc1ccccc1` (stereo not given), the Potency entry was “inactive”.
On to `COc1ccc(CN2CCC(=O)c3ccccc3S2(=O)=O)cc1`, for which the Potency entry is “inactive”.
On to `O=C(Nc1ccccc1F)C(c1ccccc1)N1Cc2ccccc2C1=O` (stereo not given), for which the Potency entry is “inactive”.
In the case of `Cc1ccc(S(=O)(=O)N2CC(=O)Nc3ccccc32)cc1C`, the Potency result was “inactive”.
For the molecule `CNc1nnc(-c2ccco2)s1`, the Potency result was “inactive”.
Turning to `O=C(COC(=O)Cc1ccc(F)cc1)Nc1cc(S(=O)(=O)N2CCOCC2)ccc1N1CCCC1`, the Potency entry was “inactive”.
Regarding `COc1cccc(CNC(=O)CCc2nc(-c3ccc(C)cc3)no2)c1`, the Potency entry was “inactive”.
Turning to `O=C(NCc1ccccc1)c1cc(-c2cccc(Cl)c2)on1`, the Potency result was “inactive”.
For the molecule `CCc1cc2c(cc3c(=O)n(CC(=O)N4CCN(c5cc(Cl)ccc5C)CC4)nc(CC)n32)s1`, the Potency result is “inactive”.
As for `Cn1c(-c2sccc2OCc2cccc(C(F)(F)F)c2)n[nH]c1=S`, the activity change, negative = inhibition is -12% [at 11.4 µM] (inactive).
Turning to `CC(=O)O[C@H]1c2ccccc2-c2ccccc2[C@@H]1OC(C)=O`, the Potency entry is “inactive”.
Turning to `O=S(=O)(NCCc1ccncc1)c1ccccc1`, the Potency result is “inactive”.
In the case of `CCOC(=O)c1ccc(N2C(=O)c3n[nH]c(C)c3C2c2ccc(O)c(OC)c2)cc1` (stereo not given), the Potency entry is “inactive”.
As to `O=c1nc2s/c(=C\c3ccco3)c(=O)n2nc1Cc1ccccc1`, the Potency was 50.1 µM (active).
`Cc1ccc(CNC(=O)CSc2c3c(nc4cc(Cl)ccc24)CCCC3)cc1`: the Potency entry was “inactive”.
As for `COc1ccc(CNC(=O)CSc2n[nH]c(-c3ccc(F)cc3)n2)cc1`, the Potency result was “inactive”.
On the same count and under the same terms, the same measure for `C#CCOCCOCCOCCNc1nc(N2CCOCC2)nc(N2CCN(C(=O)[C@H](Cc3ccc(O)cc3)n3cc(CCO)nn3)CC2)n1`: “inactive”; for `CSCCC(NC(=O)c1cc([N+](=O)[O-])cc([N+](=O)[O-])c1)c1nc2ccccc2[nH]1` (stereo not given): “inactive”.
With `Cc1ccc(CN2CCN(c3ncccn3)CC2)c(C)c1`, the Potency is 14.1 µM (active).
`O=C(CSc1cccc2cccnc12)N/N=C/c1cccnc1`: the Potency entry was “inactive”.
Regarding `CCn1c(SCC(=O)Nc2nc(C)cs2)nnc1C(C)NC(=O)c1ccccc1` (stereo not given), the Potency is 79.4 µM (active).
For the molecule `CNc1ccc(-c2nc(-c3ccccc3C)no2)cc1[N+](=O)[O-]`, the Potency entry is “inactive”.
On to `COc1ccc(CCC(=O)NCCc2csc(-c3ccc(Cl)cc3)n2)cc1`, for which the Potency result was “inactive”.
As for `Cc1ccccc1CNC(=O)CCCn1nc(C)c2sc3ccccc3c2c1=O`, the Potency result is “inactive”.
For `C[C@H](NC(=O)c1ccccc1)C(=O)OCC(=O)c1c[nH]c2ccccc12`, the Potency entry was “inactive”.
For the molecule `Cc1ccc(OCCCC(=O)Nc2ccc(N3CCOCC3)cc2)cc1`, the Potency entry was “inactive”.
The same measure, in the same setting: the same measure for `CCN(C(=O)COC(=O)c1sccc1C)c1c(N)n(Cc2ccccc2)c(=O)[nH]c1=O`: “inactive”.
Still for that read-out and setting: with `O=C(CC(c1cccs1)N1Cc2ccccc2C1=O)Nc1ccc(F)c(F)c1` (stereo not given) the entry was “inactive”; with `CCCC(=O)Nc1cc(C(=O)NCc2ccc(OC)cc2)ccc1S(=O)(=O)c1ccc(Cl)cc1`, “inactive”.
The same measure, in the same setting: with `Cc1ccnc(-n2sc3ccccc3c2=O)n1` the figure was 6.31 µM (active).
For `COc1ccc(-n2c(SCC(N)=O)nc3c(oc4ccccc43)c2=O)cc1`, the Potency result is “inactive”.
With `CCc1ccc2oc(-c3ccc(NC(=O)c4cc5ccccc5o4)cc3)nc2c1`, the Potency entry is “inactive”.
Turning to `Cc1nc2c(c(C)nn2-c2ccccc2)c(C)c1CCC(=O)NCCc1ccc(Cl)cc1`, the Potency result is “inactive”.
Same read-out and setting: with `COc1ccc2sc(N(CCCN(C)C)C(=O)c3ccc(S(=O)(=O)N(C)C4CCCCC4)cc3)nc2c1` the figure was 56.2 µM (active).
In the case of `OCCNCc1cccc(OCc2ccccc2Cl)c1`, the Potency result is “inactive”.
For `COc1ccc(Nc2cc(=O)oc3ccccc23)cc1`, the Potency entry was “inactive”.
Still for that read-out and setting: the same measure for `COc1ccc(NC(C)=O)cc1NC(=O)CN1CCN(c2ccc(F)cc2)CC1`: “inactive”; for `Cc1ccc(CNC(=O)CCc2c(C)nc3c(c(C)nn3-c3ccccc3)c2C)cc1`: “inactive”.
